Compound activity as filed in PubChem.
IEC-6 tox-1 = cytotoxicity in IEC-6 intestinal epithelial cells, primary screen, cytotoxicity control for KLF5 inhibitor project, cell-based, luminescence; AID 1825, 2009; hit rate 0.78% among 290,000; IEC-6 cytotoxicity, luminescence viability; inhibition, % at 5 µM;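 also: 0% = plate median of test compound wells and 100% = cytotoxic reference compound wells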
BaF3 tox = parental Ba/F3 cell viability inhibition, counter-screen for JAK2V617F inhibitor project, murine pro-B, CellTiter-Glo luminescence; hit rate 1.1% among 220,000; inhibition, % at 5.6 µM; CellTiter-Glo ATP luminescence; AID 1486, 2009;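 active = inhibition above a per-campaign cutoff, the mean inhibition of all tested compounds plus 3 SD, cut at about 27% in these data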;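 also: 0% = DMSO wells and 100% = JAK Inhibitor I control wells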
KLF5 inh = KLF5 expression inhibitors, primary screen, DLD-1 cells, luminescence; DLD-1 KLF5 promoter-luciferase reporter; hit rate 0.23% among 290,000; inhibition, % at 5 µM; AID 1700, 2009;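 active = inhibition above a per-plate limit of that plate's mean compound inhibition plus 3 SD, cut at about 60% in these data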;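 also: 0% = DMSO wells and 100% = LY294002 at 200 µM; higher means less KLF5 promoter-driven luciferase light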
Ba/F3 V617F tox = reduced viability of JAK2V617F-dependent Ba/F3 cells, primary screen, JAK2V617F inhibitor project, cell-based, Ba/F3 EpoR-JAK2V617F, luminescence. AID 1446, 2008. ATP luminescence. inhibition, % at 5.6 µM. hit rate 1.1% among 220,000;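 active = inhibition above the campaign mean plus 3 SD over all tested compounds, cut at about 24% in these data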;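 also: cytokine-independent growth of Ba/F3 cells driven by EpoR plus mutant JAK2; 0% = DMSO-treated cells and 100% = JAK inhibitor I control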
APP transl inh = inhibitors of APP translation via 5'UTR reporter, primary screen, APP 5'UTR luciferase, SH-SY5Y cells; SH-SY5Y APP 5'UTR-luciferase reporter, luminescence; inhibition, % at 2 µM; hit rate 0.82% among 190,000; AID 1285, 2008;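 active = inhibition above a set limit, derived from the sample mean plus 3 SD, cut at about 45% in these data; inconclusive = one replicate passes the limit while the other fails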
aSyn 5UTR inh = MLPCN primary screen, SNCA 5' untranslated region; AID 1813, 2009; hit rate 0.82% among 300,000; inhibition, % (tested at 7.5 µM); alpha-synuclein 5'UTR reporter, inhibitor activity; in the data active = inhibition above about 60%; inconclusive = no clear call, values can overlap the other calls;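 also: H4 neuroglioblastoma cells stably carrying SNCA 5'UTR luciferase fusion; 0% = DMSO wells and 100% = positive control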
KLF5 inh confirm = KLF5 expression inhibitors, confirmation, DLD-1 cells, luminescence; shares compounds with KLF5 inh; DLD-1 KLF5 promoter firefly luciferase reporter; inhibition, % at 4 µM; hit rate 79% among 610;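 active = inhibition above a set limit taken from the earlier primary screen, cut at about 63% in these data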;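 also: 0% = DMSO wells and 100% = LY294002 at 200 µM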
IEC-6 tox-2 = cytotoxicity in rat IEC-6 cells, cytotoxicity control for KLF5 inhibitor project, cell-based, luminescence, triplicate; shares compounds with KLF5 inh; IEC-6 rat intestinal cells, viability luminescence; inhibition, % at 4 µM; hit rate 56% among 610; in the data active = inhibition above about 23%;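 also: cells exposed to compounds for 48 hours before viability read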
IEC-6 cytotox cf = cytotoxic compounds in IEC-6 epithelial cells, confirmation, cytotoxicity control, cell-based, luminescence; shares compounds with IEC-6 tox-1; IEC-6 rat intestinal epithelial viability; inhibition, % at 5 µM; hit rate 63% among 1,900;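 also: 0% = vehicle and 100% = reference cytotoxic drug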
An asterisk follows results filed as active; ? = inconclusive; . = not tested or not shown. Only some compounds are listed: those with a hit (about 2.2% of all), similar ones and a draw of the others. Rule as the data show it, unless noted: active = inhibition above about 22%; inactive = the rest.

SMILES | IEC-6 tox-1 | BaF3 tox | KLF5 inh | Ba/F3 V617F tox | APP transl inh | aSyn 5UTR inh | IEC-6 cytotox cf | others
CC1(C)N=C(c2ccccc2)[C@@H]2C(c3ccc([N+](=O)[O-])cc3)N21 (some centres undefined) | 0 | 3 | 0 | -2 | 14 | -6 | .
CC(C)CN(C(=O)CN1CC=C(c2ccccc2)CC1)c1c(N)n(CC(C)C)c(=O)[nH]c1=O | 4 | 6 | -27 | 2 | -11 | 18 | .
O=C1CN=C(c2ccc[nH]2)c2cc(Cl)ccc2N1 | 31* | 37* | 4 | 54* | . | 11 | 22
CCN1/C(=C\C=C\C2=[N+](CC)c3ccccc3C2(C)C)C(C)(C)c2ccccc21 | 64* | 93* | 84* | 99* | 93* | 104* | 70* | KLF5 inh confirm=104*;IEC-6 tox-2=64*
CCOC(=O)c1c(C)n(Cc2ccccc2)c2ccc(OCC(O)CNC(C)(C)C)cc12 (centres undefined) | -2 | . | -2 | . | . | 5 | .
CC(C)c1ccc(NC(=O)CCNC(=O)N2C[C@H]3C[C@@H](C2)c2cccc(=O)n2C3)cc1 | -4 | . | 0 | . | . | -12 | .
CCC(C)C(NC(=O)CCCNC(=O)CCC(=O)OC1O[C@H]2OC3(C)CC[C@H]4[C@H](C)CCC(C1C)C24OO3)C(=O)O (some centres undefined) | 34* | . | 83* | . | . | -15 | 26* | KLF5 inh confirm=84*;IEC-6 tox-2=41*
COc1cccc(C2CCN(CC(=O)Nc3cc(Cl)ccc3OC)CC2O)c1 (centres undefined) | 0 | . | 1 | . | . | 0 | .
CC(C)(C)C(=O)Nc1ccc(S(=O)(=O)N2CC3CC(C2)c2cccc(=O)n2C3)cc1 (centres undefined) | 2 | . | -20 | . | . | -7 | .
CC1=CC2/C=C(\C)CCC(O)C(O)/C=C/C(=O)C23C(=O)NC(CC(C)C)C3C1C (centres undefined) | 39* | 49* | -11 | 89* | 45* | 56 | 29*
O=C(COc1ccccc1)N1CCN(CC2CC=CCC2)CC1 (centres undefined) | 1 | . | -1 | . | . | -1 | .
COc1ccc(N2C(=O)/C(=C/C=C/c3ccccc3[N+](=O)[O-])C(=O)NC2=S)cc1 | 0 | -1 | -15 | -4 | -11 | -36 | .
CC(C)[C@H]1C(=O)O[C@H](C(C)C)C(=O)N(C)[C@@H](C(C)C)C(=O)O[C@H](C(C)C)C(=O)N(C)[C@@H](C(C)C)C(=O)O[C@H](C(C)C)C(=O)N1C | 89* | 77* | 70* | 98* | 5 | 86* | 54* | KLF5 inh confirm=-3;IEC-6 tox-2=10
C/C1=C\[C@@H](C)C/C=C/[C@H]2[C@@H]3O[C@]3(C)[C@@H](C)[C@H]3[C@H](Cc4c[nH]c5ccccc45)NC(=O)[C@]32C(=O)/C=C/C(=O)[C@@H]1O | 91* | 63* | -7 | 65* | 84* | 81* | 66*
O=c1cccc2n1CC1CNCC2C1 (centres undefined) | -2 | . | -20 | . | . | 7 | .
COC(=O)C1=C(c2cc3ccccc3s2)C[C@@H]2CC[C@H]1N2C(=O)N1CCOCC1 | . | . | . | . | . | 27 | .
CC(=O)OC(C)(C)/C=C/C(=O)C(C)(O)C1[C@H](O)C[C@@]2(C)C3CC=C4C(CC[C@@H](O)C4(C)C)[C@]3(CO)C(=O)C[C@]12C (some centres undefined) | 99* | . | 90* | . | . | 86* | 97* | KLF5 inh confirm=93*;IEC-6 tox-2=96*
CC[C@@]1(O)C(=O)OCc2c1cc1n(c2=O)Cc2cc3ccccc3nc2-1 | 97* | 93* | 62* | 98* | . | 116* | 72* | KLF5 inh confirm=94*;IEC-6 tox-2=75*
C/C=C(\C)C(=O)N[C@@H](c1ccccc1)[C@@H](O)C(=O)O[C@H]1C[C@@]2(O)[C@@H](OC(=O)c3ccccc3)C3[C@](C)(C(=O)[C@H](O)C(=C1C)C2(C)C)[C@@H](O)C[C@H]1OC[C@@]31OC(C)=O (some centres undefined) | 89* | . | 50 | . | . | 98* | 70*
